Compound activity: PubChem, several laboratories
Compounds with a hit are over-represented: about 4.1% of the library has one in this group of screens.
PolyA inh = blocks polyadenylation in yeast reporter cells; hit rate 0.02% among 300,000; activity score, % at 12 µM; S. cerevisiae SKY197-pL101 polyadenylation reporter, beta-gal luminescence; efflux-impaired pdr1/pdr3 knockout yeast; score 100 = 6 SD above DMSO;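 active = lowest replicate activity score at least 50, where 100 means six control SD above control mean; inconclusive = lowest score under 50 but half or more replicates reach 50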;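 also: yeast exposed to compound for 9 h at 30 °C; higher score means more reporter readthrough which indicates perturbed polyadenylation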
hcDAF12 agonist = activates DAF-12 receptor from parasite H. contortus. HEK293 hcDAF-12 lit1-tk-luc reporter, luminescence; 0% DMSO, 100% Δ7-dafachronic acid. hit rate 1.4% among 370,000. activation, % at 6.8 µM;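 active = activation above the mean of all tested compounds plus 3 SD, cut at about 5.5% in these data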;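 also: 100% = response to 3 µM Δ7-dafachronic acid high control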
DAX1 inh-1 = inhibitors of human orphan nuclear receptor DAX1 (NR0B1); inhibition, % at 6.75 µM; hit rate 0.99% among 340,000; P51843; AID 504766; HEK293 Gal4-DAX1 luciferase reporter, luminescence;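 active = inhibition above the mean over all tested compounds plus 3 SD, cut at about 4.2% in these data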;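 also: 0% = DAX1-transfected cells with DMSO and 100% = empty-vector control cells with DMSO; inhibition shows as a rise in luminescence from relieved DAX1 repression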
Target sequence (P51843 207-470 limits assumed): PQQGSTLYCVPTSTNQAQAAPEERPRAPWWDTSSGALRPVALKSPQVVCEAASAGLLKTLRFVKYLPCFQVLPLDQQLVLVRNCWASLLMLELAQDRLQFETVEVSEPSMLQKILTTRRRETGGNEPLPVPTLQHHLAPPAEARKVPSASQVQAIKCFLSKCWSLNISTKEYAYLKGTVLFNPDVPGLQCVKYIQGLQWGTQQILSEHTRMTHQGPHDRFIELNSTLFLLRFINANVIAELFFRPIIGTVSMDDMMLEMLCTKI
ssDAF-12 act = activators of S. stercoralis DAF-12 nuclear receptor | HEK293 ssDAF-12/GRIP1 lit1-tk-luc reporter, luminescence; % of 3 µM dafachronic acid response | hit rate 1% among 370,000 | activation, % at 6.8 µM | AID 652126;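 active = activation above the mean over all tested compounds plus 3 SD, cut at about 0.9% in these data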;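 also: 0% = DMSO-only wells and 100% = 3 µM delta7-dafachronic acid wells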
DAX1 inh-2 = inhibitors of DAX1 repression of SF-1 activated StAR promoter; HEK293T StAR-luciferase reporter, SF-1/DAX-1 repression relief; inhibition, % at 6.8 µM; hit rate 1.1% among 370,000; AID 652010;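 active = inhibition above the mean over all tested compounds plus 3 SD, cut at about 3.6% in these data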;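 also: 0% = DAX-1 cells with DMSO and 100% = cells lacking DAX-1 with DMSO; higher inhibition means more luminescence from relief of DAX-1 repression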
hgDAF12 agonist = agonists of H. glycines DAF-12 nuclear receptor; HEK293 GAL4-hgDAF12 UAS-luciferase reporter, agonist luminescence; normalized to butyrate control; activation, % at 6.8 µM; hit rate 1.8% among 370,000;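 active = activation above a cutoff set at the mean of all screened compounds plus 3 SD, cut at about 10% in these data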;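 also: 0% = DMSO wells and 100% = sodium butyrate wells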
An asterisk follows results filed as active; ? = inconclusive; . = no result shown.

SMILES	PolyA inh	hcDAF12 agonist	DAX1 inh-1	ssDAF-12 act	DAX1 inh-2	hgDAF12 agonist
O=c1[nH][nH]c(C(F)(F)F)c1C=Nc1ccccc1	13	-2	-1	-1	-1	0
COC(=O)C1=C(C)N(Cc2ccc(C(F)(F)F)cc2)C(=NCc2ccc3c(c2)OCO3)NC1c1ccccc1C(F)(F)F (stereo not drawn)	.	-1	.	-1	0	0
FC(F)(F)c1ccc(-c2nc3ccccc3s2)cc1	.	0	.	-1	-2	-6
COc1ccccc1OCC(=O)Nc1ccc(S(=O)(=O)Nc2cc(C)on2)cc1	9	5	1	1.2*	0	-1
Cc1cccc(NC(=O)C2CCN(c3nnc(-n4cccc4)s3)CC2)c1C	.	-1	.	-1	0	-5
C[C@@H]1CCN(C2CC2)S(=O)(=O)c2ccc(N3CCC[C@H]3C)cc2O1	.	-1	.	0	-1	0
O=c1[nH]nc(Cc2ccc([N+](=O)[O-])cc2)c2ccccc12	7	3	0	-1	0	1
Cc1cc(C2=NNC(=NC3CCCCC3)SC2)c(C)n1-c1c(C)n(C)n(-c2ccccc2)c1=O	-13	1	0	-2	-1	-1
COc1cc(-c2cc(=O)c3ccc(O)cc3o2)cc(OC)c1OC	.	-3	.	-1	-1	-3
COC(=O)CSc1nc2cc3c(cc2cc1C#N)OCO3	6	3	4.7*	0	3.7*	12*
Cc1occc1C(=O)N/N=C/c1ccccn1	7	1	1	1	2	11*
CCOC(=O)C1=CC[C@H]2c3c(c4ccccc4n3C)C(=O)C1N2C	.	1	5.1*	-1	0	-1
CC(=O)Nc1ccc(OCc2ccc3c(c2)OCO3)cc1	-6	5	4	0	1	12*
CCC[C@H]1[C@@H](NC(=O)c2ccc(Cl)cc2)CC[C@@]23CCCN2C(=O)CCC[C@@H]13	.	-2	.	-1	.	2
CC1CCN(C(=O)CSc2nnc(-c3ccccc3F)o2)CC1	16	0	1	-1	0	0
Nc1ccccc1C(=O)NNc1c2ccccc2nc2ccccc12	23	6.4*	2	0	0	6
CCOC(=O)CSc1nnc(Cn2c(=O)sc3ccccc32)n1-c1ccccc1C	17	2	0	0	0	0
CC1(NC(=S)NCCCCCCNC(=S)NC2(C)CCS(=O)(=O)C2)CCS(=O)(=O)C1 (stereo not drawn)	13	-1	5.0*	-2	1	0
Cc1cc(Nc2ccc(F)cc2F)n2ncnc2n1	2	-1	4.9*	-1	0	1
C[C@@H]1CN([C@@H](C)CO)C(=O)c2cc(N(C)C)ccc2O[C@@H]1CN(C)Cc1ccncc1	.	-1	1	1.3*	0	2
COc1cc(/C=C2/CC(C)OC2=O)c([N+](=O)[O-])cc1OC (stereo not drawn)	-15	-2	4.7*	-1	0	1
Cc1ccc(CNC(=O)CNC(=O)c2ccc(Br)o2)cc1	17	-2	1	-1	0	-1
COc1ccc(-c2nnc(SCc3csc(N)n3)n2C)cc1	-3	0	1	-1	-1	-1
O=C(O)c1ccc(-n2ncc3c2/C(=C/c2cccc([N+](=O)[O-])c2)CC3)cc1	14	4	0	0.9*	0	0
CCc1ccc(C(=O)Nn2c(C)nc3ccccc3c2=O)cc1	24	3	2	1.0*	0	-2
SMILES	PolyA inh	hcDAF12 agonist	DAX1 inh-1	ssDAF-12 act	DAX1 inh-2	hgDAF12 agonist
CCCOCc1ccc(O)c2ncccc12	6	1	1	-1	0	12*
C[C@H]1CCC/C=C/C(=O)c2c(cc(O)c(Cl)c2O)CC(=O)O1	.	1	.	-1	-3	-9
CN(C)c1ccc(C(=O)NC2CCCCN(Cc3cccc(Cl)c3)C2=O)cc1 (stereo not drawn)	.	2	.	0	1	6
O=C(O)c1ccc(-c2nc(-c3ccc(Cl)cc3)cs2)cc1	12	5.8*	4	0	3	13*
CCOC(=O)C1(Cc2cccc(OC)c2)CCCN(C(=O)CCc2cccnc2)C1 (stereo not drawn)	-8	0	4	-1	0	12*
O=C1C=C(c2cccc3c2Oc2ccccc2S3)C[C@@H](c2ccc3c(c2)OCO3)C1	.	0	.	0	0	-3
Cc1ccc(F)cc1C(=O)N1CCCC(c2nc(-c3cccs3)no2)C1 (stereo not drawn)	.	-2	.	-1	0	6
